AmpC no deterg: AmpC beta-lactamase inhibition without detergent; P00811; AmpC nitrocefin hydrolysis, absorbance 480 nm, 0.0001% Triton; Potency, µM (top dose mostly 57.1 µM), inactives show at the highest dose activity change, negative = inhibition, actives largely listed as inhibitors; 330,000 tested, 0.52% active; AID 485341;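 also: potency is read from the fitted curve at half-maximal effect; plate controls were no compound for no effect and no enzyme for full effect; nearly all actives have a fitted effect of over 20% in size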
Target sequence (P00811 whole entry, looked up): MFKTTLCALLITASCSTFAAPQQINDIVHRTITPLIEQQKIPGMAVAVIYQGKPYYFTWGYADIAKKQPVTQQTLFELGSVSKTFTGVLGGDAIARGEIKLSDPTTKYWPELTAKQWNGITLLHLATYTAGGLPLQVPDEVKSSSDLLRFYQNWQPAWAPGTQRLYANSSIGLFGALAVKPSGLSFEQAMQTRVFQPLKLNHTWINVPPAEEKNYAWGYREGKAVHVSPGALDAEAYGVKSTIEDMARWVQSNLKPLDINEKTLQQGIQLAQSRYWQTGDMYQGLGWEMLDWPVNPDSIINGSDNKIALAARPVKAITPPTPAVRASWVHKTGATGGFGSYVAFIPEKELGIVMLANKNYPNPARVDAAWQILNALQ
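AmpC (5.3 nM in the dispensed reagent) in 20 mM phosphate pH 7.0 with 0.01% (detergent screen) or 0.0001% Triton X-100 was preincubated with compounds for 15 min at room temperature. Nitrocefin was then added from an 800 uM solution, and hydrolysis was followed at 480 nm.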
AmpC detergent: inhibitors of E. coli AmpC beta-lactamase with detergent. AmpC hydrolysis of nitrocefin, absorbance 480 nm, 0.01% Triton. AID 485294. P00811. Potency, µM (highest dose often 114 µM), inactives show top-dose activity change, negative = inhibition, most hits filed as inhibitors. 370,000 tested, 0.041% active;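 also: potency is read from the fitted curve at half-maximal effect; 0% = no-compound wells and -100% = no-enzyme wells; nearly all actives have a fitted effect of over 25% in size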
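AmpC (5.3 nM in the dispensed reagent) in 20 mM phosphate pH 7.0 with 0.01% (detergent screen) or 0.0001% Triton X-100 was preincubated with compounds for 15 min at room temperature. Nitrocefin was then added from an 800 uM solution, and hydrolysis was followed at 480 nm.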
HCMV antiviral: blocks human cytomegalovirus replication | activity change, negative = inhibition, % at 57.5 µM | HFF cells, HCMV-luciferase reporter, 72 h; active compounds read low | 410,000 tested, 4.5% active | AID 1259415; in the data active = activity change below about -60%; inconclusive = no clear call, values can overlap the other calls; inactive = above about -39%
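Compounds were evaluated in HFFs infected with an HCMV luciferase reporter virus (MOI 1 PFU/cell). Luciferase in lysates collected 72 h post infection served as the replication measure.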
HCV inh: blocks hepatitis C virus; Potency, µM (top dose mostly 41.8 µM), inactives show top-dose activity change, negative = inhibition, most hits filed as inhibitors; AID 651820; 340,000 tested, 3.4% active; Huh7.5.1 HCVcc-Cre infection, luciferase reporter, 44 h; also: potency is read from the fitted curve at half-maximal effect
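1,000 cells/well; 4 h culture; + compound; + HCVcc-Cre (~0.5 moi); 44 h; luciferase substrate, RT 15 min; read 15 sec.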
FMDV antiviral: blocks foot and mouth disease virus; FMDV antiviral cell-based qHTS; 410,000 tested, 1.2% active; Potency, µM (doses to about 57.9 µM), without a hit: top-dose activity change, negative = inhibition, most hits filed as inhibitors; calls by dose curve; tested in HEK293T cells; also: read-out not given here; potency is read from the fitted curve at half-maximal effect; nearly all actives have a fitted effect of over 45% in size
An asterisk follows results filed as active; u = inconclusive; x = no result shown; ! = not active in a repeat; [ ] = another dose, or the depositor's remark. Most compounds without a hit are left out; they make up all but 7.3% or so of the library. Unless noted, calls follow the shape of the dose curve; as a rule, active = well fitted curve in the direction sought with a large enough effect; inconclusive = small, poorly fitted or top-dose-only effect, or another doubt; inactive = no such curve, though single readings can be large; an effect the other way counts as inactive or inconclusive. Unless noted, % is scaled to controls: 0 for no effect and ±100 for the full control effect.

SMILES	AmpC no deterg	AmpC detergent	HCMV antiviral	HCV inh	FMDV antiviral
COc1ccccc1N1CCN(C(=O)COc2cc(C)cc3oc(=O)cc(C)c23)CC1	-6%	3%	9	8.9µM*	u
Cc1ccc2c(c1)c1n[nH]c(=S)nc1n2CCc1ccccc1	-13%	3%	-93*	-6%	-29%
COc1cc2oc3ccc(C#Cc4ccc(N)cc4)cc3c(=O)c2cc1OC	x	x	65	13µM*	7%
COCCn1cc(C(=S)N2CCCCC2)c2ccccc21	-9%[2.29 µM]	-5%	16	-8%	37%
CCN(CC)S(=O)(=O)c1ccc(N2CCOCC2)c(NS(=O)(=O)c2cc(C(C)(C)C)ccc2C)c1	70%	-2%	-69*	u	-8%
CCCCNCCOCCSc1ccc(Cl)cc1	4%	-1%	11	7.9µM*	-16%
Cc1ccc2oc(=O)c3cnn(CC(=O)Nc4ccccc4N4CCN(C)CC4)c3c2c1	22%	-13%	u	14µM*	-21%
COc1ccc2[nH]cc(CCN=C(NC(=O)c3ccccc3OC)Nc3nc(C)cc(C)n3)c2c1	x	3%	-96*	x	u
CC(=O)c1c(C)[nH]c(C(=O)OCCCCN2C(=O)c3ccccc3C2=O)c1C	-26%	u	x	10µM*	13µM*
COc1ccc(CN2C(=O)C(n3c(C)ccc3C)c3cc(OC(F)(F)F)ccc32)cc1 (stereo unspecified)	x	x	-88*	x	x
CCN(CC)CCNc1ccc(CO)c2oc3ccccc3c(=O)c12	x	x	-89*	x	0%
Cc1ccc(C)c(NC(=O)c2cnc(N3CCCC3)nc2C)c1	x	8%	-14	x	-13%
NCc1csc(NC(=O)Nc2cccc(Cl)c2)n1	x	x	-37	x	14%
COc1ccc(-c2nnc(Nc3nc4c(OC)cccc4s3)o2)c(OC)c1	186%	5%	x	6.3µM*	x
COc1cc2c(cc1OC)n(CC(=O)Nc1ccccc1)c(=O)n1nc(-c3ccccc3)nc21	x	-4%	-21	x	-7%
c1ccc(CNc2ncnc3ccccc23)cc1	-3%	-7%	-97*!	u	u
COc1cc(C2c3cc4c(cc3C(OC3OC5COC(c6cccs6)OC5C(O)C3O)C3COC(=O)C23)OCO4)cc(OC)c1O (stereo unspecified)	127%	3%	-99*	-31%	-18%
CCCC1(C)Nc2ccccc2-c2nc3ccccc3n21 (stereo unspecified)	-30%	1%	73	-16%	0%
Cc1cccc(/C=C2/Sc3ccc(C(=O)N4CCOCC4)cc3NC2=O)c1	139%	-6%	-75*	-25%	-1%
O=C(Nc1ccccc1N1CCOCC1)c1ccc([N+](=O)[O-])o1	-10%	3%	9	-14%	1%
COc1ccc(C(=O)C2CCCN(Cc3sc(N4CCCC4)nc3Cl)C2)c(OC)c1 (stereo unspecified)	151%	1%	-72*	u	u
CC(C)C[C@@H](CO)N1CCN(CC(C)C)CCC1=O	-10%	-8%	-24	9%	-24%
CCN(CC)S(=O)(=O)c1ccc(N2CCOCC2)c(NC(=O)c2cccc3c(=O)c(C)c(-c4ccccc4)oc23)c1	x	x	-8	8.9µM*	u
COc1ccc(N=C2C(=O)N3c4c(cccc42)C(C)=CC3(C)C)cc1	-28%	-2%	-63*	u	u
CCN1CCN(c2c(Cl)cccc2NC(=O)c2ccc([N+](=O)[O-])o2)CC1	x	x	-97*	x	x
SMILES	AmpC no deterg	AmpC detergent	HCMV antiviral	HCV inh	FMDV antiviral
OCCNCC(O)Cn1c2ccccc2c2ccccc21 (stereo unspecified)	-7%	-1%	23	8%	0%
COc1cc(C(=O)NC2CCCc3c2cnn3-c2ccccc2F)cc(OC)c1OC (stereo unspecified)	38%	-3%	-62*	8.9µM*	u
CCn1nc(C)c(NS(=O)(=O)c2ccc(C)cc2)c1C	-8%	u	-74*	u	-22%
Cc1c(C(=O)N(C)Cc2cscn2)sc2ncnc(NC[C@H]3CCc4ccccc4O3)c12	x	x	x	x	-12%
Cc1ccc(O)c(NC(=S)NC(=O)/C=C/c2ccco2)c1	-50%	0%	-11	-5%	17%
O=C(CCN1CCN(CCO)CC1)N1c2ccccc2Sc2ccc(C(F)(F)F)cc21	197%	u	35	13µM*	-5%
COc1cc(CC(=O)N2CCN(S(=O)(=O)c3ccc(C(C)C)cc3)CC2)cc(OC)c1OC	x	x	5	x	u
O=C(CN1CCCC(O)C1)N1c2ccccc2Sc2ccc(C(F)(F)F)cc21 (stereo unspecified)	166%	6%	20	0%	u
Cc1cc(C)n(CC(=O)N2c3ccccc3Sc3ccc(C(F)(F)F)cc32)n1	64%	-12%	-6	u	-4%
COc1ccc(OCc2n(CC(=O)OC3CC(C)CCC3C(C)C)c3ccccc3[n+]2C)cc1 (stereo unspecified)	210%	8%	-103*	u	u
COc1ccc(CN2C(=O)C(n3c(C)ccc3C)c3cc(OC)ccc32)cc1 (stereo unspecified)	x	x	-15	x	x
CCCSc1ncc(Cl)c(C(=O)N(Cc2ccc(Cl)cc2)Cc2ccco2)n1	x	6%	-66*	x	u
OCCNc1nc(Nc2ccccc2)nc2ccccc12	-20%	-1%	4	u	-22%
OCCNCCSc1ccc(Cl)cc1	1%	2%	16	0%	6%
O=c1c2oc3ccccc3c2n(Cc2ccc(Cl)cc2)c(=O)n1Cc1ccccc1	x	15%	-3	x	-25%
COc1ccc(-n2nc(C(=O)NCC(=O)NC3CCCC(C)C3C)c3ccccc3c2=O)c(OC)c1 (stereo unspecified)	-4%	u	-61*	-14%	-17%
CCN(CC)CCC(=O)N1c2ccccc2Sc2ccc(C(F)(F)F)cc21	x	x	-85*	x	x
O=[N+]([O-])c1ccc(S(=O)(=O)c2cccc(C(F)(F)F)c2)nc1	x	x	x	u	18µM*
O=C(Nc1ccc2c(c1)OCCO2)c1cc2ccccc2o1	-15%	8%	117	22µM*	-35%
CCOC(=O)N1CCN(C(=O)COC(=O)c2ccccc2NCCO)CC1	16%	-3%	33	u	-13%
Cc1cccc(C)c1NC(=O)Nc1nc(C(N)c2ccccc2Cl)cs1 (stereo unspecified)	x	x	4	x	-19%
Cc1ccc(NC(=O)C2CC(O)CN2C(=O)Oc2ccccc2)c(C)c1 (stereo unspecified)	-10%	-8%	26	-3%	8%
O=C(N/N=C\c1ccc(Cl)s1)C1COc2ccccc2O1 (stereo unspecified)	u	-3%	-31	-28%	0%
COc1ccc(CNCC(=O)Nc2cccc(S(N)(=O)=O)c2)cc1	-2%	-6%	-6	8%	-5%
